Screens deposited in PubChem by National Center for Advancing Translational Sciences (NCATS).
In the library only some 3.6% were active in any assay of this set; here they are far more common.
Rango-impB inh: inhibitors of Rango-importin beta complex formation | Q14974 | Rango CFP/YFP FRET sensor + importin beta, 45 min | Potency, µM (doses to about 92.2 µM), for inactives: at the highest dose inhibition of complex formation | 340,000 tested, 0.031% active | AID 540263; calls by dose curve;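 further: potency means the concentration at half of the fitted maximal effect; 0% = DMSO wells and 100% = buffer wells lacking importin beta; nearly all actives have a fitted effect of over 15% in size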
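Inhibition scored from the CFP 486 nm/YFP 530 nm FRET ratio 45 min after adding 0.125 microM importin beta to 50 nM Rango biosensor preincubated 5 min with compound (room temperature, PBS with DTT, Tween-20, BSA). No-importin wells as positive control.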
KAT2A inh: inhibitors of human GCN5L2 histone acetyltransferase. GCN5L2 HAT assay, ThioGlo1 CoA-SH fluorescence. Potency, µM (top dose mostly 58.9 µM), without a hit: top-dose activity change, negative = inhibition, actives largely listed as inhibitors. 390,000 tested, 0.21% active; further: potency means the concentration at half of the fitted maximal effect; on the % scale 0 is the no-effect control and ±100 the full control effect
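Free CoA generated was detected with ThioGlo1 (50uM) fluorescence at Ex340nm/Em540nm, read immediately and after 20 min at room temperature. Enzyme, 20 nM in HEPES pH 7.5 buffer, saw compounds 15 min before adding 75uM H3(1-25) peptide and 70uM acetyl-CoA.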
PLK1 PBD block: PLK1 (human) polo-box domain binding inhibition; Potency, µM, without a hit: max response, negative = inhibition, usual class: inhibitors; Plk1 PBD binding of FITC phosphopeptide, fluorescence polarization; P53350; AID 720504; 360,000 tested, 2.8% active; further: potency means the concentration at half of the fitted maximal effect; series mostly up to about 57 µM; on the % scale 0 is the no-effect control and ±100 the full control effect; nearly all actives have a fitted effect of over 65% in size
PI5P4K alpha inh: inhibitors of human PI5P4K alpha; P48426; PI5P4Kalpha enzyme, ADP-Glo luminescence, 60 min; stronger effect = lower value; max response, %; 330,000 tested, 1.2% active; active means max response of -50% or lower; inconclusive means between -30% and -50%; inactive means -30% or higher; further: value at the top dose of about 77 µM; on the % scale 0 is the no-effect control and ±100 the full control effect
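Compounds were pin-transferred onto PI5P4Kalpha and substrate in HEPES pH 7.4 buffer with EGTA, CHAPS and 5% DMSO. ATP (5 microM final) started the reaction, which ran 60 minutes at room temperature before ADP-Glo detection.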
VDR inh: blocks the human vitamin D receptor | 400,000 tested, 0.93% active | VDR-SRC2-3 peptide fluorescence polarization, 2 h | Potency, µM, for the others: max response, negative = inhibition, most hits filed as inhibitors | P11473; further: potency means the concentration at half of the fitted maximal effect; on the % scale 0 is the no-effect control and ±100 the full control effect
Target sequence (P11473 whole entry, looked up): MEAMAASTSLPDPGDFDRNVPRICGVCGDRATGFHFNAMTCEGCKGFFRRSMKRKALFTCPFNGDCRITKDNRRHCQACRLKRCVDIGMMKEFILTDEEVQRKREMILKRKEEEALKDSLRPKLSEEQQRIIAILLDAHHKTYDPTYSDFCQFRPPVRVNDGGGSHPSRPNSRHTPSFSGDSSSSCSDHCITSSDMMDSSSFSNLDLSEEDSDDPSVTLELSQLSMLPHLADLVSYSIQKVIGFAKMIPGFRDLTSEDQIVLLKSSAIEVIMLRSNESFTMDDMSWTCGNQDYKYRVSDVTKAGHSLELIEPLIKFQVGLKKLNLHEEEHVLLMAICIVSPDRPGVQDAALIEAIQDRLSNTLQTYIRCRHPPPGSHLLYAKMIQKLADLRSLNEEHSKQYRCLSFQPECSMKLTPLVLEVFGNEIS
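Measured by FP: displacement of SRC2-3 coactivator peptide from VDR by library compounds, following a two-hour ambient incubation.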
Rango release inh: prevents RanGTP from dissociating the Rango-importin beta complex; Potency, µM (series often up to 46.1 µM), for inactives: at the top dose activity change, negative = inhibition; Biochemical FRET Rango-importin beta, RanGTP-induced dissociation; 340,000 tested, 0.071% active; calls by dose curve; further: potency means the concentration at half of the fitted maximal effect; % of control where 0% means no effect; nearly all actives have a fitted effect of over 45% in size
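Rango (0.1 uM)–importin beta (0.25 uM) complex; RanGTP-RCC1 trigger; 45 min RT; CFP/YFP FRET read.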
The depositor's hits bear a star; ? = inconclusive; . = no result given. Unless noted, the call rests on the fitted dose curve; in most records, active means well fitted curve in the direction sought with a large enough effect; inconclusive means small, poorly fitted or top-dose-only effect, or another doubt; inactive means no such curve, though single readings can be large; an effect the other way counts as inactive or inconclusive.

SMILES	Rango-impB inh	KAT2A inh	PLK1 PBD block	PI5P4K alpha inh	VDR inh	Rango release inh
COc1cccc(Cn2c(NCc3ccc(C)cc3)nc3c2c(=O)n(C)c(=O)n3C)c1	.	-6.0%	.	.	-26.2%	.
C=C(C)C(=O)OCCOC(=O)C(=C)C	.	44.2%	.	.	0.3%	.
CC(C)(C)N/N=C1\CC(c2ccccc2)Oc2ccccc21 (stereo not drawn)	-2.4%	1.9%	29.9µM*	7.8	-4.9%	-21.2%
O=C(CSc1ccc(Br)cc1)Nc1cccc(S(=O)(=O)N2CCOCC2)c1	1.8%	-6.6%	5.97µM*	-5.7	?	-2.0%
C#CCOCCOCCOCCNc1nc(N2CCN(C(=O)CCCCCCCCCCNC(=O)[C@H](CCCN=C(N)N)n3cc(C[C@@H](C)CC)nn3)CC2)nc(N2CCN(C(=O)CCCCCCCCCCNC(=O)[C@@H]([C@H](C)CC)n3cc(CCCCCN)nn3)CC2)n1	.	-5.2%	.	.	.	.
CC1=NN(Cc2ccccc2)C(=O)/C1=C\c1ccc(N(C)C)cc1	5.8%	-6.2%	-2.4%	1.3	1.2%	-0.4%
O=C(O)c1ccc(CSc2nc(-c3ccccc3)cc(C(F)(F)F)n2)cc1	-0.8%	-8.3%	?	17.5	?	0.1%
COc1cccc(/C=C2\SC(=S)N(NS(=O)(=O)c3ccccc3)C2=O)c1OC	4.3%	0.2%	?	-59.8*	-18.4%	-10.5%
CCOc1ccc(C(=O)NC(=S)Nc2ccc(N3CCCCC3)cc2)cc1[N+](=O)[O-]	-3.4%	-5.1%	5.97µM*	0.5	?	-6.6%
O=C(CCCN1C(=O)/C(=C/c2ccccc2)SC1=S)Nc1ccc(C(=O)O)c(O)c1	0.3%	-29.1%	?	-25.6	?	7.3%
COc1ccccc1N1CCN(C(=O)COc2ccc(C)cc2Br)CC1	0.0%	3.2%	-2.3%	-0.8	-0.9%	14.1%
CC(=O)c1c(C)[nH]c(C(=O)CSc2nnc(-c3cccs3)n2Cc2ccccc2)c1C	1.9%	-1.4%	16.8µM*	.	?	2.6%
Cc1[nH]n(-c2ccccc2)c(=O)c1C(c1cccc([N+](=O)[O-])c1)c1c(C)[nH]n(-c2ccccc2)c1=O	3.1%	1.2%	23.8µM*	1.6	56.2µM*	3.1%
CCOc1ccc2nc3ccc4[nH]onc4c3c2c1	?	.	-11.4%	.	-13.8%	?
CCOc1ccccc1NC(=O)CCS(=O)(=O)c1ccc(Br)cc1	-4.0%	-7.7%	29.9µM*	-13.6	-12.2%	0.2%
O=C(c1ccco1)N1CCN(S(=O)(=O)c2ccccc2[N+](=O)[O-])CC1	-4.3%	-9.2%	29.9µM*	-12.8	-9.9%	-13.4%
COc1cccc(-n2cc(C(=O)Nc3cc(OC)c(OC)c(OC)c3)c3ccccc3c2=O)c1	.	-7.0%	.	.	-2.1%	.
O=C(OCCCN1C(=O)c2ccccc2C1=O)c1ccco1	0.6%	-13.3%	26.7µM*	-1.5	1.5%	0.6%
O=C(O)c1cc2n(n1)C(C(F)(F)F)CC(c1ccco1)N2 (stereo not drawn)	-0.8%	.	-2.4%	-5.4	-1.7%	-10.9%
O=S(=O)(NCC(c1ccc2c(c1)OCO2)N1CCOCC1)c1ccc(Br)cc1 (stereo not drawn)	-2.4%	-7.0%	1.5%	4.0	-9.0%	2.7%
CCCC(=O)N1CCN(c2nc3c(OC)ccc(Cl)c3s2)CC1	-0.1%	-3.7%	26.7µM*	-3.2	-17.0%	6.0%
COc1ccc(-c2nnc3ccc(SCC(=O)N4CCOCC4)nn23)cc1	0.1%	-7.8%	-31.8%	-17.2	-2.5%	2.0%
CC(=O)N1c2c(cc(Br)cc2S(=O)(=O)N2CCN(c3ccccc3)CC2)CC1C (stereo not drawn)	.	-6.7%	.	.	5.3%	.
Cc1ccc(C(c2sc3nc(-c4ccco4)nn3c2O)N2CCOCC2)cc1 (stereo not drawn)	.	-10.7%	.	.	-5.0%	.
Cc1c(NC(=O)CSc2ccc3c(c2)OCCO3)c(=O)n(-c2ccccc2)n1C	4.2%	-0.9%	26.7µM*	-13.0	-7.7%	6.2%
SMILES	Rango-impB inh	KAT2A inh	PLK1 PBD block	PI5P4K alpha inh	VDR inh	Rango release inh
CCc1ccc([C@@H]2CC=C(C(=O)O)[C@H](c3ccc(Br)cc3)N2S(=O)(=O)c2ccc(C)cc2)cc1	-1.9%	?	26.7µM*	10.2	?	15.8%
O=C(O)c1ccc(N2CC3CC(C2)c2cccc(=O)n2C3)c(NC(=S)Nc2ccc(Cl)cc2Cl)c1 (stereo not drawn)	-1.3%	-17.0%	11.9µM*	-17.0	?	-4.3%
CC1=C[C@@H](O)CC(C)(C)[C@@H]1/C=C/C(C)=C/C=C/C(C)=C/C=C/C=C(C)/C=C/C=C(C)/C=C/C1=C(C)C[C@H](O)CC1(C)C	.	-4.7%	.	.	28.2µM*	.
O=C(CSc1nc(-c2ccc(F)cc2)nc2c1Cc1ccccc1O2)Nc1ccc(C(=O)O)cc1	-3.6%	14.1µM*	15µM*	-28.3	-14.0%	-2.5%
COc1ccc(C(=O)N2CCN(c3cccc(Cl)c3)CC2)cc1	-1.2%	-2.0%	-7.5%	-2.8	-18.4%	-15.9%
CCc1ccccc1NNC(=O)c1sccc1Cl	.	.	.	.	-13.8%	.
NS(=O)(=O)c1ccc(NC(=S)NCc2ccc(F)cc2)cc1	-1.6%	-1.3%	21.2µM*	-0.3	?	-3.9%
COC(=O)c1nc(NC(=O)C(C)C)n[nH]1	1.2%	-4.3%	21.2µM*	.	6.8%	-13.9%
COC(=O)C(CC(C)C)NC(=O)C(N)Cc1ccccc1 (stereo not drawn)	0.5%	21.6%	-6.9%	-1.3	-8.6%	0.3%
CCC(=O)Nc1ccc(OC)cc1OC	0.6%	-4.2%	6.7µM*	?	?	4.2%
Cc1ccccc1OCCN1C(=O)C(=O)c2cccc(C)c21	-2.2%	0.5%	?	2.7	50.1µM*	-0.7%
Cc1ccc(-c2nc(CS(=O)CC(=O)N3CCN(c4ccc(Cl)cc4)CC3)c(C)o2)cc1 (stereo not drawn)	.	0.2%	.	.	3.1%	.
CCNC(=O)C1CC(=O)N(c2ccc(Br)cc2)C1 (stereo not drawn)	-5.9%	-5.0%	23.8µM*	-7.6	-17.8%	12.0%
COc1ccc(C(=O)NNC(=O)C(=O)Nc2ccc(C)c(Cl)c2)cc1	0.6%	-3.2%	26.7µM*	-22.1	?	13.3%
COc1cc2c(cc1OC)-c1n[nH]c(=S)n1C(C)(C)C2	0.7%	-2.7%	?	-24.9	-3.8%	2.3%
COc1ccc(OC)c(CCNC(=O)CSc2ccsc2[N+](=O)[O-])c1	6.9%	-4.7%	-22.3%	-55.3*	-8.9%	-3.0%
COc1ccc(C(CC(=O)N2CCCC2)c2c(OC)cc(OC)c3c(-c4ccccc4)cc(=O)oc23)cc1 (stereo not drawn)	-2.5%	-12.2%	?	?	-0.9%	-2.2%
COc1ccc(CC(=O)NNc2ncnc3c2cnn3Cc2ccccc2)cc1OC	-1.0%	-1.2%	26.7µM*	0.3	-21.2%	26.3%
O=C(NCC(c1ccco1)S(=O)(=O)c1cccs1)c1ccc(C(F)(F)F)cc1 (stereo not drawn)	.	2.2%	.	.	17.1%	.
Cc1oc(-c2ccc(F)cc2)cc1-c1nn2c(-c3ccoc3C)nnc2s1	-3.2%	-17.8%	?	-74.4*	?	-9.6%
CSCC[C@H](NC(=O)[C@H](CCC(N)=O)NC(=O)[C@H](CCCCN)NC(=O)[C@H](CCCNC(=N)N)NC(=O)[C@H](Cc1ccc(O)cc1)NC(=O)[C@H](CCCNC(=N)N)NC(=O)[C@H](CO)NC(=O)[C@H](Cc1ccc(O)cc1)NC(=O)[C@H](CO)NC(=O)[C@H](CC(=O)O)NC(=O)[C@@H](NC(=O)[C@@H](N)Cc1ccccc1)[C@@H](C)O)C(=O)N[C@@H](C)C(=O)N[C@H](C(=O)N[C@@H](CCCCN)C(=O)N[C@@H](CCCCN)C(=O)N[C@@H](Cc1ccc(O)cc1)C(=O)N[C@@H](CC(C)C)C(=O)N[C@@H](C)C(=O)N[C@@H](C)C(=O)N[C@H](C(=O)N[C@@H](CC(C)C)C(=O)NCC(=O)N[C@@H](CCCCN)C(=O)N[C@@H](CCCNC(=N)N)C(=O)N[C@@H](Cc1ccc(O)cc1)C(=O)N[C@@H](CCCCN)C(=O)N[C@@H](CCC(N)=O)C(=O)N[C@@H](CCCNC(=N)N)C(=O)N[C@H](C(=O)N[C@@H](CCCCN)C(=O)N[C@@H](CC(N)=O)C(=O)N[C@@H](CCCCN)C(N)=O)C(C)C)C(C)C)C(C)C	.	-14.9%	.	.	19.6%	.
Cc1c(NC(=S)N/N=C/c2cc([N+](=O)[O-])ccc2O)c(=O)n(-c2ccccc2)n1C	-0.1%	-27.3%	-11.9%	-60.6*	0.5%	-4.8%
Cn1c(N)c(C(=O)COC(=O)CSc2cccc3cccc(Cl)c23)c(=O)n(C)c1=O	-1.7%	-7.7%	26.7µM*	?	5.2%	-0.9%
COc1ccc(Nc2c3c(nc4ccc(NC(=O)c5cc(Cl)ccc5OC)cc24)CCCC3)cc1OC	.	-2.5%	.	.	11.5%	.
O=C(Cn1cc(F)c(=O)[nH]c1=O)NCCO	?	-5.3%	5.32µM*	3.5	-3.3%	-3.3%
CSc1ccc(C(=S)N2CCN(C(c3ccccc3)c3ccccc3)CC2)cc1	?	-12.1%	13.4µM*	-1.9	?	-12.4%
Cc1ccc(C(=O)N2CCN(c3cccc(Cl)c3)CC2)cc1C	3.3%	-3.5%	-10.0%	.	-9.1%	8.7%
